Most compounds without a hit are left out; they make up all but 2.4% or so of the library.
WRN inhibitor: blocks human WRN helicase; Q14191; WRN helicase unwinding, fluorescent forked duplex, kinetic; Potency, µM (top dose mostly 114 µM), without a hit: top-dose activity change, negative = inhibition, usual class: inhibitors; 360,000 compounds, 0.46% hits; AID 651768; also: % is scaled to controls: 0 for no effect and ±100 for the full control effect; nearly all actives have a fitted effect of over 55% in size
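WRN at 20 nM final preincubated with compound 15 min at room temperature; reaction started with 100 nM fluorophore/quencher forked duplex oligonucleotide and 2 mM ATP final. Unwinding followed kinetically by red fluorescence (ex 525, em 598 nm).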
POLH inh: blocks human DNA polymerase eta activity; Potency, µM (highest dose often 114 µM), without a hit: at the highest dose activity change, negative = inhibition, usual class: inhibitors; 390,000 compounds, 1.2% hits; AID 588591; Q9Y253; recombinant Pol eta, fluorescent DNA replication assay; also: % is scaled to controls: 0 for no effect and ±100 for the full control effect
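Pol eta at 10 nM preincubated with compounds 15 min at room temperature; reaction started with fluorescent substrate (50 nM final) and read kinetically at 0 and 10 min.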
Pol iota inh: inhibitors of human DNA polymerase iota. Pol iota fluorescent replication assay, 10 min. Potency, µM (titrated, usually from 115 µM), without a hit: at the highest dose activity, negative = inhibition, actives largely listed as inhibitors. 390,000 compounds, 1% hits
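Pol iota at 10 nM preincubated 15 min with compounds at room temperature; reaction started with fluorescent substrate, 50 nM final. Fluorescence read kinetically at 0 and 10 min; buffer-only wells as negative control.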
FEN1 inhibitor: human FEN1 inhibition; Recombinant FEN1 flap cleavage, fluorescence, 15 min; Potency, µM (titrated, usually from 114 µM), inactives show top-dose activity change, negative = inhibition, hits mostly inhibitors; 390,000 compounds, 0.35% hits; AID 588795; also: % is scaled to controls: 0 for no effect and ±100 for the full control effect; nearly all actives have a fitted effect of over 65% in size
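In this screen, 50 nM flap DNA substrate was added to 10 nM FEN1 pretreated with compound for 15 min at room temperature; cleavage was followed with reads at 0 and 15 min, and Hill fitting gave concentration–response parameters.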
Pol beta inh: inhibitors of human DNA polymerase beta; Pol beta primer extension/strand displacement, fluorescence kinetic; 340,000 compounds, 1.3% hits; AID 485314; Potency, µM (top dose mostly 114 µM), for the others: top-dose activity change, negative = inhibition, actives largely listed as inhibitors; also: % is scaled to controls: 0 for no effect and ±100 for the full control effect
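Values derive from four-parameter Hill fits of normalized kinetic data: reads at 0 and 10 min following addition of 50 nM substrate to 10 nM Pol beta preincubated 15 min with compound.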
POLK inh: DNA polymerase kappa (human) inhibition. Q9UBT6. purified Pol kappa, fluorescent DNA synthesis assay, 10 min. Potency, µM (highest dose often 107 µM), for the others: top-dose activity, negative = inhibition, usual class: inhibitors. 400,000 compounds, 0.53% hits; also: % is scaled to controls: 0 for no effect and ±100 for the full control effect
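Pol kappa 10 nM + cpd, 15 min RT; start w/ substrate 50 nM final; fluorescence kinetic read, 0 and 10 min. Neg ctrl: buffer, no enzyme.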
* marks the source's active call; other numbers are inactive results; ? = inconclusive; . = no result given; [ ] = dose if it differs, or a comment. Calls follow the shape of the dose curve; as a rule, active = well fitted curve in the direction sought with a large enough effect; inconclusive = small, poorly fitted or top-dose-only effect, or another doubt; inactive = no such curve, though single readings can be large; an effect the other way counts as inactive or inconclusive. Potency is read from the fitted curve at half-maximal effect.

SMILES	WRN inhibitor	POLH inh	Pol iota inh	FEN1 inhibitor	Pol beta inh	POLK inh
O=C(O)c1ccccc1-c1ccccc1C(=O)Nc1ccc2c(c1)oc(=O)c1ccccc12	-24.5%	5.2%	.	.	.	.
COc1ccc(-n2c(-c3ccc(Cl)cc3)c[n+]3c2CCc2ccccc2-3)cc1	5.7%	-18.1%	33.3%	-6.1%	-0.4%	-4.3%
COc1ccc(NS(=O)(=O)c2ccc(NC(=S)NC(=O)/C=C/c3ccccc3)cc2)nn1	?	79.4µM*	?	-4.3%	11.5%	-16.3%
COc1cc(C2Nc3ccccc3-c3nnc(SCc4ccc(C)cc4)nc3O2)cc(OC)c1O (configuration not stated)	.	-2.6%	?	-21.4%	-2.9%	79.4µM*
C=CCOc1ccc(/C=C\c2nc(O)c([N+](=O)[O-])c(=O)[nH]2)cc1OC	-17.4%	25.1µM*	50.1µM*	?	0.2%	?
O=C(CC(NC(=O)c1ccccc1)c1ccccc1)OCc1nc(-c2cccc(Cl)c2)no1 (configuration not stated)	.	.	-21.1%	-15.9%	.	-15.4%
C[n+]1c(-c2ccccc2)cc2c(=Cc3ccccc3)c3ccccc3n21	?	13.4%	50.1µM*	?	.	-10.8%
Brc1cccc[n+]1CCC[n+]1ccccc1Br	.	.	?	79.4µM*	.	-19.0%
COc1ccccc1NCC(=O)c1ccc(Cl)cc1	-4.4%[57.1 µM]	?	36.9%	4.5%	89.1µM*	-2.8%
CCN(CC)c1ccc(C=C2C(=O)OC3(CCCCC3)OC2=O)cc1	50.1µM*	-1.3%	?	?	0.8%	-2.0%
CCC(=O)OCCNc1cc(Sc2nc3ccccc3[nH]2)c2nonc2c1[N+](=O)[O-]	?	?	?	-23.3%	-16.3%	-22.6%
c1ccc2nc(-c3cc4ccccc4s3)ccc2c1	.	.	4.6%	-16.9%	.	-3.1%
CN1C(=O)C(C)(C)c2cc(S(=O)(=O)N3CCN(c4ccccc4F)CC3)ccc21	-6.7%	-0.1%	13.7%	-4.4%	-1.2%	-4.0%
CCOc1ccc(C(=O)NCc2ccco2)cc1	-13.3%[57.1 µM]	?	?	-3.9%	22.4µM*	?
NC(=O)c1cc(N2C(=O)C=CC2=O)ccc1Cl	-23.0%	2.5%	-3.2%[58.9 µM]	3.9%	18.0%	-17.7%
COC(=O)c1ccc(NC(=O)CC2C(=O)N(c3ccc(Cl)cc3)C(=O)N2Cc2ccco2)cc1 (configuration not stated)	.	-16.6%	4.2%	-15.6%	25.0%	-11.7%
COc1cc(Nc2c3ccccc3nc3ccccc23)cc(OC)c1OC	-20.7%	-7.1%	?	?	14.1µM*	-5.7%
CC(C)(C)C(=O)CSc1n[nH]c(-c2ccccc2)n1	.	.	-15.6%	?	.	-9.6%
COC(=O)C(C(C)C)N1CC(=O)c2ccccc2S1(=O)=O (configuration not stated)	.	.	5.8%	12.8%	.	-7.6%
O=C(c1ccc2c(=O)n(Cc3ccc4c(c3)OCO4)c(=S)[nH]c2c1)N1CCN(Cc2ccccc2)CC1	.	.	19.2%	-23.0%	.	-6.1%
COc1ccc(C2NC(=S)N3C(c4ccc(OC)cc4)NC(=S)N23)cc1 (configuration not stated)	89.1µM*	-13.2%	?	22.0%	10.2%	-10.2%
COc1ccccc1Nc1nn2c(=O)c3ccc(C(=O)NCCCOC(C)C)cc3nc2s1	.	?	?	-5.6%	44.7µM*	-15.3%
COc1ccccc1NC(=O)CSc1nc(O)cc(=O)[nH]1	-9.1%	8.5%	?	-6.8%	-8.3%	-9.1%
O=C1CC(c2ccc3c(c2)OCO3)c2cc(O)ccc2O1 (configuration not stated)	.	.	.	.	.	31.6µM*
O=C(Nc1ccc2c(c1)CCC2)C1COc2ccccc2O1 (configuration not stated)	-7.8%	-6.3%	?	0.3%	17.8µM*	-7.3%
SMILES	WRN inhibitor	POLH inh	Pol iota inh	FEN1 inhibitor	Pol beta inh	POLK inh
CCCCC1(C)OC(=O)C(=Cc2ccc(N(CC)CC)cc2)C(=O)O1 (configuration not stated)	?	-14.2%	?	-18.7%	6.1%	-20.7%
O=C(C#Cc1ccccc1)c1ccccc1	44.7µM*	-4.5%	.	.	.	.
Clc1ccccc1-c1cc(NCc2ccccc2)ncn1	.	.	.	.	.	-3.5%[60.1 µM]
Brc1ccc(-c2nn3c(-c4ccco4)nnc3s2)o1	?	?	?	?	44.7µM*	?
CC1(N2CCOCC2)CC2(O)C(=[N+]1[O-])CCc1c2no[n+]1[O-] (configuration not stated)	?	17.8µM*	?	?	2.2%	?
CCN(CC)c1ccc(/C=C/C(=O)c2cccnc2)cc1	-7.0%	-4.9%	8.5%	15.7%	-25.0%	-13.8%
O=C(NCc1cccnc1)c1ccc(-c2cc3ccccc3oc2=O)cc1	1.8%[11.6 µM]	-6.7%	79.4µM*	3.6%	?	-19.5%
C[C@@H]1NC(=O)[C@H](CCC(N)=O)NC(=O)c2cc([N+](=O)[O-])cc(I)c2NCC[C@@H](C(N)=O)NC1=O	-3.4%	-14.3%	-2.4%	0.4%	19.6%	1.1%
O=C(O)c1cc(=O)c2cc(Cl)ccc2[nH]1	.	.	.	.	.	17.8%[60.1 µM]
COC(=O)[C@@H](c1ccccc1Cl)N1CCc2sccc2C1	.	.	.	.	.	3.6%[19.4 µM]
O=C(CSc1ccccc1)NCc1ccco1	-11.6%	?	-7.6%	-7.5%	4.4%	-11.6%
O=C(COc1ccccc1)Nc1sc2c(c1C(=O)Nc1ccccc1)CCCCC2	.	79.4µM*	?	7.4%	17.8µM*	?
COc1cc(Cl)c(C)cc1NC(=O)c1ccccc1NC(=O)CN1CCOCC1	-4.0%	79.4µM*	?	-16.2%	?	?
O=C(N/N=C\c1ccc(Br)o1)C1COc2ccccc2O1 (configuration not stated)	-14.9%[11.6 µM]	44.7µM*	44.7µM*	10.4%	35.5µM*	-73.7%
COc1cccc(Cn2cnc3c(cnn3C(C)(C)C)c2=O)c1	.	.	-18.3%	1.3%	.	-9.3%
Cc1ccc(NC(=O)CSC2=C(C#N)C(c3ccco3)CC(=O)N2)cc1 (configuration not stated)	-3.1%	?	5.8%	-11.8%	0.2%	-13.6%
O=C(O)Cn1cc(/C=c2/sc3nc4ccccc4n3c2=O)c2ccccc21	?	79.4µM*	17.0%	?	3.8%	?

Screening results from PubChem.
